Results on 54 compounds are retold here after ChEMBL document CHEMBL3988442, “University of Dundee, Small-Polar-MMV Screening Library” (2021).

The whole screen tested about 69,000 compounds, of which about 950 (1.4%) showed an effect of 50% or more. Only a selection was taken, and strong results are over-represented in it overall.

For this test, the system named is Mycobacterium tuberculosis. The experiment in a line: Cornell M. t heat shock assay. Note: in the data most compounds retested in dose-response had high values. More on the design: dose or concentration left out as unconfirmed. The class given is functional, organism-based.
In the case of `Cc1nc(CO[C@@H]2CN(Cc3nccs3)[C@@H]3COC[C@@H]32)cs1.O=C(O)C(F)(F)F`, the “Percent Effect” value amounted to -44.36%.

Turning to `O=C(CNC(=O)c1ccoc1)NCCOc1ccc2c(c1)CCC2`, the “Percent Effect” value was 12.38%.

Turning to `CCC1CN(C(=O)c2ccc(=O)[nH]n2)CCC(=O)N1Cc1ccccc1` (centres undefined), the “Percent Effect” value is 3.349%. As to `Cc1csc(NC(=O)c2cnc(C3CCNCC3)cn2)n1.Cl`, the “Percent Effect” value worked out at -24.76%. `Cc1nc(N2CCOCC2)nc2c1CCN(Cc1ccsc1)CC2.O=C(O)C(F)(F)F`: the “Percent Effect” value is on record as 3.426%. Under `CCc1cnc(CN(C)C2CCN(CC(=O)Nc3cc(C)on3)C2)o1` (centres undefined) stands -19.35%; under `COc1cccc(CN2C[C@@H]3COC[C@]3(COCc3ccncc3)C2)c1.O=C(O)C(F)(F)F.O=C(O)C(F)(F)F`, -3.091%. As to `OC1(CN2CCCC2)CCCN(Cc2c[nH]c(CC3CCCC3)n2)C1` (centres undefined), the “Percent Effect” value is reported as 109.3%.

Take `CSc1ccc(C(=O)N2CC(=O)N(CC3CC3)CC(O)C2)cc1` (centres undefined): the “Percent Effect” value came to 13.44%. For the compound `COc1ccc(CN2C[C@@H]3OCCN(CCN4CCCC4)[C@@H]3C2)cc1.O=C(O)C(F)(F)F.O=C(O)C(F)(F)F.O=C(O)C(F)(F)F`, the “Percent Effect” value was -18.96%. For `Cc1ccc2c(c1)C(NCc1ccccn1)CC2` (centres undefined) the value was 89.07%; for `CCOC(=O)N1CCN(C(=O)c2cc(-c3ccccc3F)on2)CC1`, 9.54%. As for `O=C(c1ccco1)N1C(CO)[C@]2(O)CC[C@H]1CC2` (some centres undefined), the “Percent Effect” value is on record as 34.52%. In the case of `Cc1ccc(-c2nc(CN3CCCC(Cn4cncn4)C3)cs2)o1` (centres undefined), the “Percent Effect” value amounted to 9.33%. Regarding `C=C/C=c1\c(=C/C)oc2c(NCc3ccccc3)ncnc12`, the “Percent Effect” value is -0.4342%.

With `CCn1ncc2c1C(COC)N(C(=O)c1cccs1)CC2.O=C(O)C(F)(F)F` (centres undefined), the “Percent Effect” value worked out at 19.39%.

Take `CCc1nnc(CN(C)Cc2cccc(C(=O)Nc3ccnn3C)c2)o1`: the “Percent Effect” value is given as 2.892%.

Take `Cn1cc(CN2CC[C@H]3O[C@H](C(=O)Nc4cnccn4)CC[C@H]32)cn1.O=C(O)C(F)(F)F`: the “Percent Effect” value was determined as -14.77%. Consider `O=C(NCCc1cccnc1)c1nc2c(s1)CCCN2C(=O)C1CC1.O=C(O)C(F)(F)F`, for which the “Percent Effect” value amounted to 31.31%. For `Cl.O=S(=O)(c1ccc(Cl)cc1)N1CCc2nc(C3CCNCC3)ncc2C1` the value was 15.18%. Under `Cn1cnc(S(=O)(=O)N2CCCC2)c1Cl` stands 74.4%; under `COc1cc(Cl)cc(CN2CCCC(N3CCOCC3)C2)c1OC` (centres undefined), 2.91%. Take `Cc1ccc(CN2CCC3(C2)C(=O)N(CC(N)=O)c2ccccc23)s1` (centres undefined): the “Percent Effect” value is recorded as -35.1%. For `Cn1cc(CN2CCCC23CCN(Cc2nccn2C)CC3)cn1.O=C(O)C(F)(F)F.O=C(O)C(F)(F)F` the value was -17.58%. Under `CN(C)Cc1ccc(C(=O)N2CCCC(COc3ccc(F)cc3)C2)o1` (centres undefined) stands 1.225%; under `CC(C)c1cc(NC(=O)CN2CCCC2Cn2cncn2)on1` (centres undefined), -8.042%; under `CC1CCN(c2ncc3c(n2)CN(C2CCS(=O)(=O)C2)C3=O)CC1` (centres undefined), -20.34%. With `COc1cccc(CC(=O)N2CC[C@@H]3[C@H](CC2)N(C)CCS3(=O)=O)c1.O=C(O)C(F)(F)F`, the “Percent Effect” value is recorded as 5.677%. For `Cc1noc(C)c1C(=O)N1CCOC2(COCCN(C(C)C)C2)C1.O=C(O)C(F)(F)F` (centres undefined) the value was 7.392%. Under `CCc1cnc(CN(C)C2CCN(CCc3ccccn3)C2)o1` (centres undefined) stands 105.9%. Regarding `CO[C@H]1[C@@H]2CC[C@H]1CN(c1nc(C)nc3ccsc13)C2`, the “Percent Effect” value came out at 7.911%. Under `Cc1ccc(C(=O)N2CCN3C[C@H](Oc4cccnc4)C[C@H]3C2)cn1.O=C(O)C(F)(F)F.O=C(O)C(F)(F)F.O=C(O)C(F)(F)F` stands -27.6%; under `Cc1csc(NC(=O)CN(C)CCOc2cccc(F)c2)n1`, 95.41%; under `Cc1ccc(N2CCN(c3ccccc3C)CC2C)nn1` (centres undefined), 2.644%. For `Cc1ccc2c(c1)C(NCc1ncnn1C)CC2` (centres undefined) the value was -20.52%. For `CCn1cc(CNc2ccc(Br)c(OC)c2)cn1` the value was -14.65%. As for `Cc1ccc([C@]2(O)CC[C@H]3CN(Cc4cccc(Cl)c4Cl)C[C@H]32)nc1.O=C(O)CC(O)(CC(=O)O)C(=O)O`, the “Percent Effect” value stood at 90.52%. Under `Cc1cccc(CN(Cc2ccccn2)Cc2ncc(C(C)(C)C)o2)c1` stands 77.52%; under `Cc1cccc(CN2CC3(CCN(C(=O)N(C)C)CC3)OCC2=O)n1.O=C(O)C(F)(F)F`, -24.23%. For `CS(=O)(=O)NC[C@]12COC[C@H]1CN(CC1CCCC1)C2.O=C(O)C(F)(F)F` the value was -15.72%; for `COc1cccc(-c2nc(CNCc3cccnc3)cs2)c1`, -18.41%. With `O=C(CCCNC(=O)C1CCCO1)Nc1ccc(Cl)cc1` (centres undefined), the “Percent Effect” value is -4.15%. As for `Cn1ccnc1CN1CCCCC1c1nc(-c2ccccc2)no1` (centres undefined), the “Percent Effect” value is on record as 51.73%. `Cc1cnn(CCNCc2csc(-c3ccc(F)cc3)n2)c1`: the “Percent Effect” value is reported as 22.16%. Under `Cc1cnn(CC2CCCN2CCc2nc3ccccc3c(=O)[nH]2)c1` (centres undefined) stands 98.35%. For `CN(Cc1cccnc1)[C@@H]1CN(C(=O)CC2CC2)[C@@H]2CCCO[C@H]12.O=C(O)C(F)(F)F.O=C(O)C(F)(F)F`, the “Percent Effect” value is on record as -21.3%. `C[C@H]1CN(Cc2cccc(F)c2)C[C@@]12CCN(CC(=O)N(C)C)C2=O.O=C(O)C(F)(F)F`: the “Percent Effect” value worked out at -2.321%. For `CC1CN(C)CCN1C(=O)c1cnc2c(cnn2C2CCCC2)c1` (centres undefined) the value was -19.82%; for `CN1CC(C)(C)CN(C(=O)CCc2ccccc2)CC1=O`, 21.51%. For `Cl.Cl.Clc1cccc(C[C@@H]2NCCC[C@@H]2Nc2cccc(Cl)c2)c1` the value was 105.7%; for `Cc1ccc2c(c1)C(NCc1nccn1Cc1ccccc1)CCCO2` (centres undefined), 102%.

For the compound `Cc1noc(C)c1C(=O)NCc1ccnc(OCC(F)(F)F)c1`, the “Percent Effect” value was 0.8028%. As to `Cc1nc(CN2C(=O)CCC23CCN(Cc2ccoc2)CC3)cs1.O=C(O)C(F)(F)F.O=C(O)C(F)(F)F`, the “Percent Effect” value is listed as -26.87%. With `Cn1ncc2c(NCCC34CCCN3CCC4)nc(C3CCCC3)nc21`, the “Percent Effect” value came to 90.62%.
